Measured values reported in PubChem BioAssay (NCI).
About 79,000 compounds went through this panel and 15% of them were active in at least one assay; those are over-represented in the sample as a whole. Active and inactive are the calls of the source. Rule as the data show it: active = growth inhibition above about 70%; inactive = the rest.

Tests used:
[1] = NCI Yeast Anticancer Drug Screen. Data for the rad50 strain (AID 155);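 also: 0% = growth of vehicle-only cultures of the same strain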; details: S. cerevisiae rad50 strain growth inhibition; at 50.0 µM; stronger effect = higher value
Procedure, shortened: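 Genetically altered yeast (DNA repair pathway); compound treatment; growth inhibition vs vehicle ctrl.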

[2] = NCI Yeast Anticancer Drug Screen. Data for the mec2-1 strain (AID 157); details: S. cerevisiae mec2-1 strain, at 50.0 µM, stronger effect = higher value
Procedure, shortened: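 Each compound was tested on mec2-1 yeast, a strain altered in DNA damage repair or cell cycle control. Growth inhibition is reported relative to vehicle.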

[3] = NCI Yeast Anticancer Drug Screen. Data for the sgs1 mgt1 strain (AID 161);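 also: 0% = growth of cultures given vehicle only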; details: S. cerevisiae sgs1 mgt1 strain, at 50.0 µM, stronger effect = higher value
Procedure, shortened: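 Inhibition of yeast growth, normalised to vehicle-treated controls, is reported for a strain bearing genetic alterations in DNA damage repair.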

[4] = NCI Yeast Anticancer Drug Screen. Data for the cln2 rad14 strain (AID 165);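 also: 0% = growth equal to vehicle treated cultures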; details: S. cerevisiae cln2 rad14 strain, at 50.0 µM, stronger effect = higher value
Procedure, shortened: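 Test compounds were added to cln2 rad14 yeast cultures; inhibition of growth was then determined by comparison with vehicle treatment.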

[5] = NCI Yeast Anticancer Drug Screen. Data for the bub3 strain (AID 167); details: S. cerevisiae bub3 mutant strain, at 50.0 µM, stronger effect = higher value
Procedure, shortened: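 Yeast carrying a defined mutation is treated with each compound, and growth is compared with that of vehicle-exposed cells to give inhibition.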

[6] = NCI Yeast Anticancer Drug Screen. Data for the mlh1 rad18 strain (AID 175); details: S. cerevisiae mlh1 rad18 strain growth inhibition; at 50.0 µM; stronger effect = higher value
Procedure, shortened: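 Inhibition values reflect reduced growth of mutant yeast versus vehicle-treated controls following compound exposure; the mutations affect DNA damage repair.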

Measured: growth inhibition

C[N+]1(C)CCCC(OC(=O)C(O)(c2ccccc2)c2ccccc2)C1 (configuration not stated)
inactive: [1] 38% | [2] 10.1% | [3] 15.6% | [4] -18.9% | [5] 13.6% | [6] 27.7%

COc1cc(/C=N/N=C(\N)NO)cc(Cl)c1O
inactive: [1] -20.4% | [2] -29.1% | [3] -27.3% | [4] -19.2% | [5] -8% | [6] -36.1%

CC(C)CCCC(C)C1CCC2C3CC=C4CC(C(=O)O)CCC4C3CCC12C (configuration not stated)
inactive: [1] 26.8% | [2] 21.6% | [3] 14.1% | [4] 21.2% | [5] -3.5% | [6] 22.6%

CCCC(CC)=C(c1ccc(OC(C)=O)cc1)c1ccc(OC(C)=O)cc1
inactive: [1] 44.4% | [2] 24.3% | [3] 51.5% | [4] 38.9% | [5] 31% | [6] 54.7%

Nc1cccc2c1-c1ccc([N+](=O)[O-])cc1C2=O
inactive: [1] 7.6% | [2] 18.4% | [3] -6.25% | [4] 5.5% | [5] 5.55% | [6] 4.25%

CCOC(=O)CC1=Nc2ccccc2SC1
inactive: [1] -28.4% | [2] -31.2% | [3] -14.8% | [4] -12.8% | [5] -22.6% | [6] -28.6%

CCOC(=O)C(O)Cc1cnc2ccccc2n1 (configuration not stated)
inactive: [1] -1.45% | [2] -13.3% | [3] -12.3% | [4] -13.3% | [5] -11.1% | [6] 7.55%

O=C(/C=C/c1ccc(Cl)c(Cl)c1)c1ccc2ccccc2c1
inactive: [1] 28.2% | [2] 1.95% | [3] -3.7% | [4] -8.6% | [5] 11.2% | [6] 20.2%

CN(C)CCCN1C=CC(=C2C(=O)c3ccccc3C2=O)C=C1
inactive: [1] 3.1% | [2] 20.8% | [3] 10.3% | [4] 34.9% | [5] 8.5% | [6] -0.95%

CC(=O)C(C(=O)NCc1ccccc1)C(c1ccc2c(c1)OCO2)C(C(C)=O)C(=O)NCc1ccccc1 (configuration not stated)
inactive: [1] -5.7% | [2] 1.25% | [3] -23.6% | [4] -17.3% | [5] -0.65% | [6] 0.45%

C[N+](C)(C)CC(O)CC#N (configuration not stated)
inactive: [1] -2.25% | [2] 1.75% | [3] -4% | [4] -8.35% | [5] 0.55% | [6] -1.8%

Cc1ccc(C)c(NC(=O)C(=O)C(C(=O)c2ccc3ccccc3c2)C2OC(=O)c3ccccc32)c1 (configuration not stated)
inactive: [1] 23.9% | [2] 15.8% | [3] 35.9% | [4] 23.5% | [5] 4.15% | [6] 13.7%

NC(=O)c1ccccc1C(N)=O
inactive: [1] 13.4% | [2] -10.6% | [3] 8.95% | [4] 30.7% | [5] -11.8% | [6] -31.9%

N#CSCCOCCOC(=O)NC1CCCCC1
inactive: [1] 10.2% | [2] 4.75% | [3] 14.7% | [4] 5.25% | [5] 16.2% | [6] 14.6%

CCOC(=O)C1=C(C)c2ccccc2OC1C(=O)O (configuration not stated)
inactive: [1] 4.55% | [2] 11.1% | [3] 16.8% | [4] -23.4% | [5] -13.1% | [6] -10.3%

Cc1ccc(-n2c(C)nc3c(c(C)c(C)n3-c3ccccc3)c2=N)cc1
inactive: [1] 4.1% | [2] -0.75% | [3] 4.75% | [4] -19% | [5] 15.4% | [6] 6.65%

CCOC(=O)Cn1c2ccccc2c(=O)c2cc(C)c(C)c(C#N)c21
inactive: [1] 13.4% | [2] -12.9% | [3] -11.6% | [4] 9% | [5] 8.5% | [6] 8.1%

N#CC1NCNC1N (configuration not stated)
inactive: [1] 0.2% | [2] 0.65% | [3] -6.6% | [4] 1.15% | [5] -1.25% | [6] -16.8%

N#C/C(=C\c1c(Cl)cccc1Cl)c1nc(-c2ccc(Cl)cc2)cs1
inactive: [1] -32.4% | [2] -40.6% | [3] -25.5% | [4] -23.6% | [5] -17.4% | [6] -32.9%

CC(C)[C@@H]1NC(=O)[C@@H]2N=C(O[C@H]2C)[C@H](C(C)C)NC(=O)C2N=C1O[C@H]2C
inactive: [1] 11% | [2] 4.75% | [3] 2.15% | [4] 9.45% | [5] 10.3% | [6] -34.1%

CNC(CCNCCc1ccccc1)CNCCc1ccccc1 (configuration not stated)
inactive: [1] 44.1% | [2] 4.8% | [3] 22.8% | [4] 3.85% | [5] 5.7% | [6] 22.2%

O=C(Nc1ccccc1F)C(c1ccccc1)c1ccccc1
inactive: [1] 14.8% | [2] 8.95% | [3] 3.25% | [4] -1.45% | [5] 11.8% | [6] 4%

CNC(=O)c1ccc[n+](CC(=O)NCc2ccccc2)c1
inactive: [1] -1.8% | [2] -11.3% | [3] -15.8% | [4] -2.25% | [5] -1.5% | [6] -15.6%

COc1ccc(-c2cc(-c3ccc(OC)cc3)cc(-c3ccc(OC)cc3)c2)cc1
inactive: [1] -19.5% | [2] -22.8% | [3] -14.9% | [4] -27.8% | [5] -14% | [6] -16.6%

Nc1nnc(CCCCCCCc2nnc(N)o2)o1
inactive: [1] -6.25% | [2] 12.6% | [3] 3.45% | [4] 7.5% | [5] 6.85% | [6] 13.2%

C/C(=N/NC(N)=O)C1=CCCCC1
inactive: [1] -7% | [2] 7.3% | [3] 6.35% | [4] 4.1% | [5] 0.7% | [6] 7.4%

NC(=O)O/N=C/c1ccccn1
inactive: [1] -12.1% | [2] 2.75% | [3] -17.4% | [4] -10% | [5] -2.65% | [6] -6.95%

Nc1c(Cl)cnn2nnnc12
inactive: [1] -7.5% | [2] -17.4% | [3] -15.6% | [4] -11.9% | [5] 2.95% | [6] -4.25%

O=C1CN(c2cccc(C(F)(F)F)c2)C(=O)CN1/N=C/c1ccc(O)c(O)c1
inactive: [1] 3.4% | [2] -0.1% | [3] -5.3% | [4] -2.3% | [5] 2.4% | [6] 27.6%

C#CCN(CC#C)C(=O)CCCCCCCCC=C
active: [1] 97% | [2] 96.5% | [3] 97% | [4] 86% | [5] 97.5% | [6] 97.2%

Cc1c(S)cnc2ccccc12
inactive: [1] -0.55% | [2] -6.25% | [3] 1.7% | [4] -66.6% | [5] -14.8% | [6] 2.85%

C=C(C)c1ccc(F)cc1
inactive: [1] 3.9% | [2] -7.5% | [3] -1.65% | [4] 4.2% | [5] -2.05% | [6] 0.55%

CN1CC2=C(C1)C(N(C(=O)c1ccc(-c3ccccc3)cc1)C(=O)c1ccc(-c3ccccc3)cc1)=NCN2
inactive: [1] 11.4% | [2] 3.25% | [3] 16.1% | [4] 10.6% | [5] 0.6% | [6] 21.6%

CC(=O)Nc1ccc(S(=O)(=O)CCN2C(=O)c3ccccc3C2=O)cc1
inactive: [1] -4.55% | [2] -8.85% | [3] 12.3% | [4] -62.5% | [5] 4.35% | [6] -16.8%

COC(=O)CC1(C)[C@H](O)[C@H]2OC(C)(C)O[C@H]2[C@@H]1O (some centres not stated)
inactive: [1] 7.7% | [2] -10.6% | [3] -18.2% | [4] -3.25% | [5] -7.5% | [6] 38.2%

CCCCCCCC(=O)N1C2CN3C4=C(C(=O)C(N)=C(C)C4=O)C(COC(N)=O)C3(OC)C21 (configuration not stated)
inactive: [1] 18.6% | [2] 13.1% | [3] 30.4% | [4] 20.8% | [5] 19.1% | [6] 47.1%

COc1cc([C@@H]2c3cc4c(cc3[C@H](OC(=O)CCCC(=O)O)[C@H]3COC(=O)[C@H]23)OCO4)cc(OC)c1OC
inactive: [1] 26.2% | [2] 23.2% | [3] 38.5% | [4] 32.3% | [5] 10.9% | [6] 33.6%
